Experimental data published in ChEMBL document CHEMBL1961873, “Compounds: GSK PKIS; Assays: Nanosyn kinase panel” (2012).

Experiments:
[1] = test system: Tyrosine-protein kinase ABL1 (Homo sapiens), P00519 [T315I]; conditions: at 1 µM
[2] = test system: Tyrosine-protein kinase ABL1 (Homo sapiens), P00519 [Y253F]; conditions: at 0.1 µM
[3] = test system: Tyrosine-protein kinase ABL1 (Homo sapiens), P00519 [Y253F]; conditions: at 1 µM
[4] = target: Tyrosine-protein kinase ABL1 (Homo sapiens) (UniProt P00519); conditions: at 0.1 µM
[5] = target: Tyrosine-protein kinase ABL1 (Homo sapiens) (UniProt P00519); conditions: at 1 µM
[6] = target: ALK tyrosine kinase receptor (Homo sapiens) (UniProt Q9UM73); conditions: at 0.1 µM
Sequence of ALK tyrosine kinase receptor (Homo sapiens) (Q9UM73 19-1620 limits assumed): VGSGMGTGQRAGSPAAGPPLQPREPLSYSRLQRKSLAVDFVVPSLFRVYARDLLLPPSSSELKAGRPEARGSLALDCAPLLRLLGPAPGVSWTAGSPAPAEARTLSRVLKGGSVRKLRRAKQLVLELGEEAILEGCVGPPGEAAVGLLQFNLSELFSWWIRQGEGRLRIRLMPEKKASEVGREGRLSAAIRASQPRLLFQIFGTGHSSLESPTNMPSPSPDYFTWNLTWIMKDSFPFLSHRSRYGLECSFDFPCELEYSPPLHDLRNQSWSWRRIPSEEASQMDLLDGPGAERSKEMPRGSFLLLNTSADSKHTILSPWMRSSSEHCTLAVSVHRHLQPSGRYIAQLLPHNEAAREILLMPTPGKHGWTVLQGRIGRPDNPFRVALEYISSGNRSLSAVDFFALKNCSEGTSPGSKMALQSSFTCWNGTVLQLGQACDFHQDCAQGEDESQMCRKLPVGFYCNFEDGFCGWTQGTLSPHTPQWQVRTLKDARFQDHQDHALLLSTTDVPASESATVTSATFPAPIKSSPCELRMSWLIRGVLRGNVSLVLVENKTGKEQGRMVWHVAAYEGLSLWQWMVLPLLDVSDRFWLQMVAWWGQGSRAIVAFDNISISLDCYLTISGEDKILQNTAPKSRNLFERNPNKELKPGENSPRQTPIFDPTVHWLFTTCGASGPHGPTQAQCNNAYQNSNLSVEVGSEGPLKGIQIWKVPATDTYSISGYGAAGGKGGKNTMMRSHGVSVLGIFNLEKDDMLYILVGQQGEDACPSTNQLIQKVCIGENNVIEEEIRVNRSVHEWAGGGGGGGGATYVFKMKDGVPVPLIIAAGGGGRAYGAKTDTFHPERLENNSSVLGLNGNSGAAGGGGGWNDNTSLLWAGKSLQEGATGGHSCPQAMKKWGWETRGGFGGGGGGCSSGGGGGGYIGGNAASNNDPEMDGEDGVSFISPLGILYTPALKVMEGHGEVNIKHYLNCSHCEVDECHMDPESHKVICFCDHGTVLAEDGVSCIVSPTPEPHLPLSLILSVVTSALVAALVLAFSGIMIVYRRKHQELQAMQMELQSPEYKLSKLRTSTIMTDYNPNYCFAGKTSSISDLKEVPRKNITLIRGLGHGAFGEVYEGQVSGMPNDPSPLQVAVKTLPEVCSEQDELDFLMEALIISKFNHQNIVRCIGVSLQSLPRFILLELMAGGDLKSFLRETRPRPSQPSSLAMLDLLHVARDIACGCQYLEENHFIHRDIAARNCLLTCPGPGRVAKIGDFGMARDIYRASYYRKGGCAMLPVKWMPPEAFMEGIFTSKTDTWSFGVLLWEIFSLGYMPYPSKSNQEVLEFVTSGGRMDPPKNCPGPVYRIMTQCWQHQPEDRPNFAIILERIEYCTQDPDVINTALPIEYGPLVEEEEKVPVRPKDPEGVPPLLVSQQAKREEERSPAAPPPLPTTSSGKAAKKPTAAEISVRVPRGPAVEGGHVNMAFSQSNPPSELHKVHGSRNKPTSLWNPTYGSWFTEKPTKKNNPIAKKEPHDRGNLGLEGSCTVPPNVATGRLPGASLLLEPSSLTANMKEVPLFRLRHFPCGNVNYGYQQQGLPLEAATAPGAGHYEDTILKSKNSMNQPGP

[7] = target: ALK tyrosine kinase receptor (Homo sapiens) (UniProt Q9UM73); conditions: at 1 µM
[8] = target: Tyrosine-protein kinase ABL2 (Homo sapiens) (UniProt P42684); conditions: at 0.1 µM
Sequence of Tyrosine-protein kinase ABL2 (Homo sapiens) (P42684 whole entry): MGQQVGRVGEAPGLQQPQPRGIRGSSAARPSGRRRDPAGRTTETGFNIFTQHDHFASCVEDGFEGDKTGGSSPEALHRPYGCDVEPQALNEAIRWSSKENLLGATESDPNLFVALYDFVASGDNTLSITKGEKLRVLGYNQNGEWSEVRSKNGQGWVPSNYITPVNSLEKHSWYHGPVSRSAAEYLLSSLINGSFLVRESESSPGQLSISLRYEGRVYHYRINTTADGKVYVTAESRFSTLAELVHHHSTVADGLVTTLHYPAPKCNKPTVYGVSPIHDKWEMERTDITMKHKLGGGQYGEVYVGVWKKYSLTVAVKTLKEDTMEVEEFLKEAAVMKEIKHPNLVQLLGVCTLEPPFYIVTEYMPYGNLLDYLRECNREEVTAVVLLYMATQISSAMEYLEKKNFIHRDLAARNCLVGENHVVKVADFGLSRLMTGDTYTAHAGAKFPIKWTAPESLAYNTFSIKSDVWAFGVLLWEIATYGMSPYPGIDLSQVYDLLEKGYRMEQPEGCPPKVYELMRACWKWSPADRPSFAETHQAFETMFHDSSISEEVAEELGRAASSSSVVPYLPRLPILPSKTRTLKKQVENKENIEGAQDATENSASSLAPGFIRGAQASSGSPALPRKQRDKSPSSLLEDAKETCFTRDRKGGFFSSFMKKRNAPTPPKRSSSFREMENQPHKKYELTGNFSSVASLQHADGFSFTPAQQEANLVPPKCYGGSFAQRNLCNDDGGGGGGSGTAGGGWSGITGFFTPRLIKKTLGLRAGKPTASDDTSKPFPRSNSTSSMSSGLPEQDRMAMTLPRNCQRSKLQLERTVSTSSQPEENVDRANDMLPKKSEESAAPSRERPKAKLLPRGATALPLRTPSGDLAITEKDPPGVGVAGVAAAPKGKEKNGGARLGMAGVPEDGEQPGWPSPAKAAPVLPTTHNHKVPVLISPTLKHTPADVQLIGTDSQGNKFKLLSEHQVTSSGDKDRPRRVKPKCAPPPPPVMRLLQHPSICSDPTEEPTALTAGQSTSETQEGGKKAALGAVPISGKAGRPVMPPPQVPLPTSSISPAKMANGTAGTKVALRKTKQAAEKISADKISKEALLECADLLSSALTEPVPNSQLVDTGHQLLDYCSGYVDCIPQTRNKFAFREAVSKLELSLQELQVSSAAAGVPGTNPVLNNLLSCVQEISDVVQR

[9] = target: Tyrosine-protein kinase ABL2 (Homo sapiens) (UniProt P42684); conditions: at 1 µM
[10] = target: Tyrosine-protein kinase receptor UFO (Homo sapiens) (UniProt P30530); conditions: at 0.1 µM
Sequence of Tyrosine-protein kinase receptor UFO (Homo sapiens) (P30530 whole entry): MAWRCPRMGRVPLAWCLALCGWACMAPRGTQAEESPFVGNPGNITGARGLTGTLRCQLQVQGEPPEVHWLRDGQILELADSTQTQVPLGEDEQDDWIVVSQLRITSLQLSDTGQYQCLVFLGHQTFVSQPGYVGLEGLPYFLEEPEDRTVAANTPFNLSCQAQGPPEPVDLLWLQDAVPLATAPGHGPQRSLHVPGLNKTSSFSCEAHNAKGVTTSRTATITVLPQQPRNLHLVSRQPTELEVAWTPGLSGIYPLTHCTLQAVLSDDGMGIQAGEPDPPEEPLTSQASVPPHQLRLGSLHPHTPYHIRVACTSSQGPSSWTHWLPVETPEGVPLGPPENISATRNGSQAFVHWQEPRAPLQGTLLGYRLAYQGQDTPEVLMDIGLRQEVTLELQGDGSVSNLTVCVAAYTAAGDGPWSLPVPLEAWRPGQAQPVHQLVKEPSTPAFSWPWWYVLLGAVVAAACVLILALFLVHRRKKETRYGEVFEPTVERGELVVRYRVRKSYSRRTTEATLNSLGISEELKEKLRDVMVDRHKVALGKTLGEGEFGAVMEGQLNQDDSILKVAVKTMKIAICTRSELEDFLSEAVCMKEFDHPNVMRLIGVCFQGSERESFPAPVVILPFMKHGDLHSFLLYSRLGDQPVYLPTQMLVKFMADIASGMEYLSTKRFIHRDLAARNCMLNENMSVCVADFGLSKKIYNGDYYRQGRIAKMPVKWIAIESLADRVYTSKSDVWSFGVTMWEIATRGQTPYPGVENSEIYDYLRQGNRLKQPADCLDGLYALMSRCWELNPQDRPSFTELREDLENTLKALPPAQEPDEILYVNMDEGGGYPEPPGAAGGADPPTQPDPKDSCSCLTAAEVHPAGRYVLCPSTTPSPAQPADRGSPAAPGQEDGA

[11] = target: Tyrosine-protein kinase receptor UFO (Homo sapiens) (UniProt P30530); conditions: at 1 µM
[12] = target: Tyrosine-protein kinase Blk (Homo sapiens) (UniProt P51451); conditions: at 0.1 µM
Sequence of Tyrosine-protein kinase Blk (Homo sapiens) (P51451 2-505 limits assumed): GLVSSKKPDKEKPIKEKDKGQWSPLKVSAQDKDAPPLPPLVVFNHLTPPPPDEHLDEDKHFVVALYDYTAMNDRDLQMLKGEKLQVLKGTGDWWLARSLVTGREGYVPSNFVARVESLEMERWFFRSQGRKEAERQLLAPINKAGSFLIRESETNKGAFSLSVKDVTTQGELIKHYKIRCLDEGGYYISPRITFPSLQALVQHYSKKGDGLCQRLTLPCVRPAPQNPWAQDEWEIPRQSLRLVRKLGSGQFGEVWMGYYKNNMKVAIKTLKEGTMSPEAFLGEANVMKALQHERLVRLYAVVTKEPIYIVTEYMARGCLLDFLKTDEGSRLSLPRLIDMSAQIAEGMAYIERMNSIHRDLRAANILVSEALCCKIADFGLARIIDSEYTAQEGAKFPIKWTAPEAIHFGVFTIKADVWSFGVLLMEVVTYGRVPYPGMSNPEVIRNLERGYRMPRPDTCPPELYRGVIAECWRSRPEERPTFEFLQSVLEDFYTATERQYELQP

[13] = target: Tyrosine-protein kinase Blk (Homo sapiens) (UniProt P51451); conditions: at 1 µM
[14] = target: T1, Cytoplasmic tyrosine-protein kinase BMX (Homo sapiens) (UniProt P51813); conditions: at 0.1 µM
T1 sequence (whole entry): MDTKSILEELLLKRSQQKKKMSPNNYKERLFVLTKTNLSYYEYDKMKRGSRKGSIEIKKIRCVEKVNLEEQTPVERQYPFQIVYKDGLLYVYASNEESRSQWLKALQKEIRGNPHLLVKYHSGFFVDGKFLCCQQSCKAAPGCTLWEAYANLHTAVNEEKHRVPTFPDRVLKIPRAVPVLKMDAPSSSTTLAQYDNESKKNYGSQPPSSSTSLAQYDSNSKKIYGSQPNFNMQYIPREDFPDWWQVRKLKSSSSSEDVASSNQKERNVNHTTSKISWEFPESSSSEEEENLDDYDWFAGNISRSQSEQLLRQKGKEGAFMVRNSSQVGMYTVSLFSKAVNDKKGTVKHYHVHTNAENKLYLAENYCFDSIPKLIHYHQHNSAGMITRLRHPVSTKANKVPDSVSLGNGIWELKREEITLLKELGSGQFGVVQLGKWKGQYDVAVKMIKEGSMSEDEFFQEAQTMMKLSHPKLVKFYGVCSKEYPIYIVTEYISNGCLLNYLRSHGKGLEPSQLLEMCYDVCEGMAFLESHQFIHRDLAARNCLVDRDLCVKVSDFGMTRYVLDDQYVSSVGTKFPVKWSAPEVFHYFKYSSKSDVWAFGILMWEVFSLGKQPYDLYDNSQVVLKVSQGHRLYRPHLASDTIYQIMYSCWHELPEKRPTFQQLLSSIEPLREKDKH

[15] = target: T1, Cytoplasmic tyrosine-protein kinase BMX (Homo sapiens); conditions: at 1 µM
[16] = target: Protein-tyrosine kinase 6 (Homo sapiens) (UniProt Q13882); conditions: at 0.1 µM
Sequence of Protein-tyrosine kinase 6 (Homo sapiens) (Q13882 whole entry, looked up): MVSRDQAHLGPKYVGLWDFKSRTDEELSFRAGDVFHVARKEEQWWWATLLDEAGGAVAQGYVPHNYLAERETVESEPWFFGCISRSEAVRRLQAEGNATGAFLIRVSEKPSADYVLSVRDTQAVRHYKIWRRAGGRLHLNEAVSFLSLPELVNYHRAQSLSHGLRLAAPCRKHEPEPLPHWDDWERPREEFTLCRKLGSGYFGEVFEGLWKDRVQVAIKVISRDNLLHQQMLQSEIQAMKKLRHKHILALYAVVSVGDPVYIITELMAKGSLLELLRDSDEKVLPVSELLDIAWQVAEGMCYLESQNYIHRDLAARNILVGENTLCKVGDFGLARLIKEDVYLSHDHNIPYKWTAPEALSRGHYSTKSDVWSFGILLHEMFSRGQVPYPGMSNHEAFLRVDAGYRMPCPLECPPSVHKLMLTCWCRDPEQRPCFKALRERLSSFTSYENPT

[17] = target: Protein-tyrosine kinase 6 (Homo sapiens) (UniProt Q13882); conditions: at 1 µM
[18] = target: Tyrosine-protein kinase BTK (Homo sapiens) (UniProt Q06187); conditions: at 0.1 µM
[19] = target: Tyrosine-protein kinase BTK (Homo sapiens) (UniProt Q06187); conditions: at 1 µM
[20] = target: Tyrosine-protein kinase CSK (Homo sapiens) (UniProt P41240); conditions: at 0.1 µM;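 further: value given is the averaged percent inhibition of CSK kinase activity, from the GSK PKIS kinase inhibitor set screening panel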
Sequence of Tyrosine-protein kinase CSK (Homo sapiens) (P41240 2-450 limits assumed): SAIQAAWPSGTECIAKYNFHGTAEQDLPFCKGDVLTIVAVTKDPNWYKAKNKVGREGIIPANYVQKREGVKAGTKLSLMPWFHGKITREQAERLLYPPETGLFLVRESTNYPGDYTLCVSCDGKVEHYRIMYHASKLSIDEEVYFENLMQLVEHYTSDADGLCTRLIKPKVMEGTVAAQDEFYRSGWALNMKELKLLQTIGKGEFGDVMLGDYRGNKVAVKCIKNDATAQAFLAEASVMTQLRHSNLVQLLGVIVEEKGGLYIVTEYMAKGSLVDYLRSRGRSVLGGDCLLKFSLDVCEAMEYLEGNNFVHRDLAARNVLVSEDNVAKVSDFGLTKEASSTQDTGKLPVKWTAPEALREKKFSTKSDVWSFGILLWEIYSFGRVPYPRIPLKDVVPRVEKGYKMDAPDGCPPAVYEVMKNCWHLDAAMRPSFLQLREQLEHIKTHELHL

Compound	inhibition [1] [%]	inhibition [2] [%]	inhibition [3] [%]	inhibition [4] [%]	inhibition [5] [%]	inhibition [6] [%]	inhibition [7] [%]	inhibition [8] [%]	inhibition [9] [%]	inhibition [10] [%]	inhibition [11] [%]	inhibition [12] [%]	inhibition [13] [%]	inhibition [14] [%]	inhibition [15] [%]	inhibition [16] [%]	inhibition [17] [%]	inhibition [18] [%]	inhibition [19] [%]	inhibition [20] [%]
COc1cc2ncnc(Nc3ccc4c(cnn4Cc4ccccc4)c3)c2cc1OC	7.47	2.86	4.15	3.47	3.36	1.67	3.06	0.85	4.75	-3.79	-3.18	13.9	60.8	3.73	23.4	13.1	53.2	4.09	29.1	11.1
O=C1Nc2ccccc2/C1=C/Nc1ccc2[nH]c(=O)[nH]c2c1	23.7	9.65	23.3	8.95	25.8	2.88	16.4	7.75	19.4	-8.65	–	7.96	33	5.38	7.7	4.56	8.06	0.87	4.29	6.52
NC(=O)c1cccc(Nc2nccc(Nc3cccc(F)c3)n2)c1	17.1	12.8	63.8	11.6	55.6	0.23	10.1	11.5	51.9	-1.82	-2.93	0.38	13.8	4.88	37.9	4.3	36.2	0.63	7.3	0.49
Nc1nccc(-c2c(-c3ccc(F)cc3)ncn2CCCN2CCOCC2)n1	3.9	3.98	6.6	2.4	7.25	2.67	4.91	2.67	0.55	-5.59	–	2.93	5.42	3.6	2.77	4.81	10.8	-0.92	-0.14	2.1
CCn1c(-c2nonc2N)nc2ccc(F)cc21	5.94	2.99	6.49	3.48	3.51	5.2	5.27	3.97	6.07	-7.61	-5.29	3.96	4.5	5.08	6.05	4.83	8.38	0.19	-0.49	5.53
CCS(=O)(=O)c1ccc(OC)c(Nc2ncc(-c3cccc(OC)c3)o2)c1	26.5	48.5	86.3	29.8	77.7	2.9	8.1	27.3	72.6	-3.48	-1.98	10.4	64.3	-2.1	25.9	6.68	40.7	3.67	21.6	-0.51
O=C(Nc1ccc(Oc2ccc3[nH]c(NC(=O)c4ccco4)nc3c2)cc1)Nc1cc(C(F)(F)F)ccc1F	94.4	38	84	27.9	72.2	-1.81	7.58	35.6	66.4	16.1	60.5	-3.12	1.7	-2.09	1.74	1.76	3.78	-3.7	-3.03	2.94
